Test results taken from PubChem BioAssay (Tox21).
Records with an inconclusive call do not appear. Entries that show only a call come without a potency. Active and inactive are the calls of the source. The call rests on the fitted dose curve.

assay: G protein-coupled receptor (GPCR) small molecule agonists, calcium flux assay: HEK293 wild type cell line counter screen (AID 1920065); conditions: HEK293 WT calcium flux, fluorescence, agonist mode; series mostly up to 57.6 µM; activation: at the top concentration
In short: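 Wild-type HEK293 cells plated 18 h, loaded with calcium dye 1 h at 37 C, then compounds added in agonist mode (ATP as positive control). Kinetic fluorescence Ex/Em 480/540 recorded 3 min at 1 sec intervals; 15 concentrations, triplicate.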

Row | Structure (SMILES) | Potency
1 | CCC(C)OC(=O)c1ccc(O)cc1 (stereo not given) | inactive
2 | O=c1n(CC2CO2)c(=O)n(CC2CO2)c(=O)n1CC1CO1 (stereo not given) | inactive
3 | COc1ccc2c(c1)c(CC(=O)O)c(C)n2C(=O)c1ccc(Cl)cc1 | inactive
4 | Oc1c(Cl)cc(Cl)c(Cl)c1Cc1c(O)c(Cl)cc(Cl)c1Cl | inactive
5 | NC(=O)c1ncn([C@@H]2O[C@H](CO)[C@@H](O)[C@H]2O)n1 | inactive
6 | CC(=O)OCC(=O)[C@@]12N=C(C)O[C@@H]1C[C@H]1[C@@H]3CCC4=CC(=O)C=C[C@]4(C)[C@H]3[C@@H](O)C[C@@]12C | inactive
7 | CCCCC(CC)COC(=O)C(C#N)=C(c1ccccc1)c1ccccc1 (stereo not given) | inactive
8 | OC1CCCCC1 | inactive
9 | Cc1cc(=O)[nH]c(=S)[nH]1 | inactive
10 | O=c1c(O)c(-c2ccc(O)cc2)oc2cc(O)cc(O)c12 | inactive
11 | COCCOCCOC | inactive
12 | C=C(C)C(=O)OCCCCCC | inactive
13 | C=C(C)C1CC=C(C)C(OC(C)=O)C1 (stereo not given) | inactive
14 | Nc1ncn([C@@H]2O[C@H](CO)[C@@H](O)[C@H]2O)c(=O)n1 | inactive
15 | C=C1C2CCC(C2)C1(C)C (stereo not given) | inactive
16 | COCc1c(C(C)C)nc(C(C)C)c(/C=C/[C@@H](O)C[C@@H](O)CC(=O)O)c1-c1ccc(F)cc1 | inactive
17 | CC(=O)Nc1ccc(C(=O)CCl)cc1 | inactive
18 | C=CC(C)(CCC=C(C)C)OC(C)=O (stereo not given) | inactive
19 | C[C@]12C[C@H](O)[C@H]3[C@@H](CCC4=CC(=O)CC[C@@]43C)[C@@H]1CC[C@@H]2C(=O)CO | inactive
20 | CCCCCCCC(=O)OC | inactive

Row | Structure (SMILES) | Potency
21 | O=C(Cl)c1c(Cl)c(Cl)c(C(=O)Cl)c(Cl)c1Cl | inactive
22 | OC(Cn1cncn1)(Cn1cncn1)c1ccc(F)cc1F | inactive
23 | COC(=O)CCCCC(=O)OC | inactive
24 | C[C@]12CC[C@@H]3c4ccc(O)cc4CC[C@H]3[C@@H]1CC[C@H]2O | inactive
25 | CCCN(CCC)C(=O)SCC | inactive
26 | C=C(C#N)C(=O)OCC | inactive
27 | C[Si]1(C)O[Si](C)(C)O[Si](C)(C)O[Si](C)(C)O1 | inactive
28 | CC(=O)Nc1nnc(S(N)(=O)=O)s1 | inactive
29 | O=[Se](O)O | inactive
30 | CCCCCCCCCCC(CO)CCCCCCCC (stereo not given) | inactive
31 | C#C[C@]1(O)CC[C@H]2[C@@H]3CCC4=Cc5oncc5C[C@]4(C)[C@H]3CC[C@@]21C | inactive
32 | COC(C)COC(C)COC(C)CO (stereo not given) | inactive
33 | Brc1ccc(Oc2ccc(Br)cc2)cc1 | inactive
34 | O=C1CCCCCCCCCCCN1 | inactive
35 | O=C(c1ccc(O)cc1)c1ccc(O)cc1O | inactive
36 | CCCC(O)C(CC)CO (stereo not given) | inactive
37 | CC(=O)Oc1ccc(C(c2ccc(OC(C)=O)cc2)c2ccccn2)cc1 | inactive
38 | CC1COC(=O)O1 (stereo not given) | inactive
39 | CC(=O)O[C@]1(C(C)=O)CC[C@H]2[C@@H]3C=C(Cl)C4=CC(=O)CC[C@]4(C)[C@H]3CC[C@@]21C | inactive
40 | O=C(CC(C(=O)OC1CCCCC1)S(=O)(=O)O)OC1CCCCC1 (stereo not given) | inactive

assay: p53 small molecule agonists, cell-based qHTS assay with human liver microsomes (AID 1963577); conditions: HCT-116 p53RE-bla with human liver microsomes, ratio, 16 h; series mostly up to 66 µM; activation: at the top concentration;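 further: p53 response element beta-lactamase reporter cells with liver microsomes plus NADPH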
In short: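 Fluorescence of the beta-lactamase reporter in p53RE-bla cells, detected with LiveBLAzer substrate (2 h, room temperature, dark), served as the read-out after 16 h compound exposure at 37 C with human liver microsomes and NADPH, each 0.5 mg/mL final.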

Row | Structure (SMILES) | Potency | activation
41 | CCC(C)OC(=O)c1ccc(O)cc1 (stereo not given) | inactive | 
42 | O=c1n(CC2CO2)c(=O)n(CC2CO2)c(=O)n1CC1CO1 (stereo not given) | inactive | 
43 | COc1ccc2c(c1)c(CC(=O)O)c(C)n2C(=O)c1ccc(Cl)cc1 | inactive | 
44 | Oc1c(Cl)cc(Cl)c(Cl)c1Cc1c(O)c(Cl)cc(Cl)c1Cl | inactive | 
45 | NC(=O)c1ncn([C@@H]2O[C@H](CO)[C@@H](O)[C@H]2O)n1 | inactive | 
46 | CC(=O)OCC(=O)[C@@]12N=C(C)O[C@@H]1C[C@H]1[C@@H]3CCC4=CC(=O)C=C[C@]4(C)[C@H]3[C@@H](O)C[C@@]12C | inactive | 
47 | CCCCC(CC)COC(=O)C(C#N)=C(c1ccccc1)c1ccccc1 (stereo not given) | inactive | 
48 | OC1CCCCC1 | inactive | 
49 | Cc1cc(=O)[nH]c(=S)[nH]1 | inactive | 
50 | O=c1c(O)c(-c2ccc(O)cc2)oc2cc(O)cc(O)c12 | inactive | 
51 | COCCOCCOC | inactive | 
52 | C=C(C)C(=O)OCCCCCC | inactive | 
53 | C=C(C)C1CC=C(C)C(OC(C)=O)C1 (stereo not given) | inactive | 
54 | Nc1ncn([C@@H]2O[C@H](CO)[C@@H](O)[C@H]2O)c(=O)n1 | inactive | 
55 | C=C1C2CCC(C2)C1(C)C (stereo not given) | inactive | 
56 | COCc1c(C(C)C)nc(C(C)C)c(/C=C/[C@@H](O)C[C@@H](O)CC(=O)O)c1-c1ccc(F)cc1 | inactive | 
57 | CC(=O)Nc1ccc(C(=O)CCl)cc1 | inactive | 
58 | C=CC(C)(CCC=C(C)C)OC(C)=O (stereo not given) | inactive | 
59 | C[C@]12C[C@H](O)[C@H]3[C@@H](CCC4=CC(=O)CC[C@@]43C)[C@@H]1CC[C@@H]2C(=O)CO | inactive | 
60 | CCCCCCCC(=O)OC | inactive | 

Row | Structure (SMILES) | Potency | activation
61 | O=C(Cl)c1c(Cl)c(Cl)c(C(=O)Cl)c(Cl)c1Cl | inactive | 
62 | OC(Cn1cncn1)(Cn1cncn1)c1ccc(F)cc1F | inactive | 
63 | COC(=O)CCCCC(=O)OC |  | -1.48% (inactive)
64 | C[C@]12CC[C@@H]3c4ccc(O)cc4CC[C@H]3[C@@H]1CC[C@H]2O | inactive | 
65 | CCCN(CCC)C(=O)SCC | inactive | 
66 | C=C(C#N)C(=O)OCC | inactive | 
67 | C[Si]1(C)O[Si](C)(C)O[Si](C)(C)O[Si](C)(C)O1 | inactive | 
68 | CC(=O)Nc1nnc(S(N)(=O)=O)s1 | inactive | 
69 | O=[Se](O)O |  | -0.0797% (inactive)
70 | CCCCCCCCCCC(CO)CCCCCCCC (stereo not given) | inactive | 
71 | C#C[C@]1(O)CC[C@H]2[C@@H]3CCC4=Cc5oncc5C[C@]4(C)[C@H]3CC[C@@]21C | inactive | 
72 | COC(C)COC(C)COC(C)CO (stereo not given) | inactive | 
73 | Brc1ccc(Oc2ccc(Br)cc2)cc1 | inactive | 
74 | O=C1CCCCCCCCCCCN1 | inactive | 
75 | O=C(c1ccc(O)cc1)c1ccc(O)cc1O | inactive | 
76 | CCCC(O)C(CC)CO (stereo not given) | inactive | 
77 | CC(=O)Oc1ccc(C(c2ccc(OC(C)=O)cc2)c2ccccn2)cc1 | inactive | 
78 | CC1COC(=O)O1 (stereo not given) | inactive | 
79 | CC(=O)O[C@]1(C(C)=O)CC[C@H]2[C@@H]3C=C(Cl)C4=CC(=O)CC[C@]4(C)[C@H]3CC[C@@]21C | inactive | 
80 | O=C(CC(C(=O)OC1CCCCC1)S(=O)(=O)O)OC1CCCCC1 (stereo not given) |  | 1.31% (inactive)
